# Assay results from PubChem BioAssay (Tox21).
# Values joined by “and” are separate entries in the source; they are usually repeats but may differ in a detail not shown here. Equal entries are not always repeated. Inconclusive results are not listed. A call without a number means that no potency is given here. Some structures have more than one record in an assay (separate samples or runs), and their calls can disagree. Active and inactive are the calls of the source. Unless noted, calls follow the shape of the dose curve; as a rule, active = well fitted curve in the direction sought with a large enough effect in the repeat runs; inconclusive = weak or mixed curves; inactive = no such curve, though single readings can be large; an effect the other way counts as inactive or inconclusive.
# Experiments:
# [1] = target: Thyrotropin-releasing hormone receptor (Homo sapiens) (UniProt P34981); test: qHTS assay to identify small molecule agonists of the thyrotropin-releasing hormone receptor (TRHR) signaling pathway (AID 1346891; calls by dose curve; also: potency is read from the fitted curve at half-maximal effect; as to activation: series mostly up to about 58 µM)
# Summary of the method: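 Intracellular calcium rise, read as fluorescence every second for 3 min, served as the agonist signal in dye-loaded HEK293 cells expressing TRHR; each compound ran at 15 concentrations in triplicate.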
# [2] = Human pregnane X receptor (PXR) small molecule agonists, qHTS cell viability counter screen (AID 1346977); also: nearly all actives have a fitted effect of over 50% in size; also: potency is read from the fitted curve at half-maximal effect
# Summary of the method: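 PXR-Luc HepG2, 2,000 cells/well, 5% charcoal-stripped FBS; 5hr settle; cpd 24hr, 37C/5% CO2; CellTiter-Fluor at 23hr, read 1hr later (fluorescence).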
# [3] = Caspase-3/7 induction in HepG2 cells by small molecules, qHTS assay (AID 1346978); also: nearly all actives have a fitted effect of over 15% in size; also: potency is read from the fitted curve at half-maximal effect
# Summary of the method: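 Caspase-3/7 induction was measured by Caspase-Glo 3/7 luminescence (30 min, room temperature) after a 17 hr compound exposure of wild-type HepG2 cells seeded at 2,000 per well and pre-incubated 5 hr.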
# [4] = Caspase-3/7 induction in CHO-K1 cells by small molecules, qHTS cell viability counter screen (AID 1346979); also: nearly all actives have a fitted effect of over 35% in size; also: potency is read from the fitted curve at half-maximal effect
# Summary of the method: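 Cells (CHO-K1, wild type) are plated at 1,500 per well and incubated 5hr. Test compounds in DMSO are then pinned in, followed by 16hr at 37C and 5% CO2. Viability is read by CellTiter-Fluor fluorescence after 1hr.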
# [5] = Caspase-3/7 induction in CHO-K1 cells by small molecules, qHTS assay (AID 1346980); also: nearly all actives have a fitted effect of over 15% in size
# Summary of the method: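 Luminescent Caspase-Glo 3/7 read (30min, room temperature) quantified apoptosis induction. Cells were wild-type CHO-K1, treated with compound for 17hr at 37 C and 5% CO2.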
# [6] = Caspase-3/7 induction in HepG2 cells by small molecules, qHTS cell viability counter screen (AID 1346981); also: nearly all actives have a fitted effect of over 30% in size; also: potency is read from the fitted curve at half-maximal effect
# Summary of the method: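 After a 5-hr attachment period at 37 C and 5% CO2, wild-type HepG2 cells received compounds in DMSO. Sixteen hours later CellTiter-Fluor was dispensed and the fluorescent signal quantified after a further hour.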
# [7] = target: Nuclear receptor subfamily 1 group I member 2 (Homo sapiens) (UniProt O75469); test: Human pregnane X receptor (PXR) small molecule agonists, qHTS assay (AID 1346982); also: nearly all actives have a fitted effect of over 35% in size; also: potency is read from the fitted curve at half-maximal effect
# Summary of the method: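 Tox21 qHTS; PXR-Luc HepG2; compounds pinned from DMSO; 24 hr, 37 C; ONE-Glo luciferase detection, 30 min room temperature.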
# [8] = target: Nuclear receptor subfamily 1 group I member 2 (Rattus norvegicus) (UniProt Q9R1A7); test: Rat pregnane X receptor (rPXR) activation by small molecules, qHTS assay (AID 1346983); settings: rPXR luciferase reporter cells, One-Glo luminescence, 24 h; max activation: stronger effect = higher value; also: nearly all actives have a fitted effect of over 20% in size
# Summary of the method: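 Luminescent readout (One-Glo luciferase, 30 min room temperature) followed 24 hr compound treatment at 37 C of rPXR cells plated 2,000 per well and preincubated 5hr; qHTS format with compounds delivered in DMSO.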
# [9] = target: Nuclear receptor subfamily 1 group I member 2 (Homo sapiens) (UniProt O75469); test: CYP3A4 induction through human pregnane X receptor (PXR) by small molecules, qHTS assay (AID 1346984); also: nearly all actives have a fitted effect of over 40% in size; also: potency is read from the fitted curve at half-maximal effect
# Summary of the method: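 Cells (DPX-2; HepG2 with PXR element plus CYP3A4-promoter luciferase) settled 5hr, then were treated 24hr at 37C. A 3hr, 3uM-final Luciferin-IPA step preceded luminescence measurement with One-Glo.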
# [10] = target: Nuclear receptor subfamily 1 group I member 2 (Homo sapiens) (UniProt O75469); test: Human pregnane X receptor (PXR) activation by small molecules, qHTS assay (AID 1346985); also: nearly all actives have a fitted effect of over 40% in size
# Summary of the method: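 DPX-2 cells (HepG2 co-transfected with a PXR response element and a CYP3A4-promoter luciferase construct) were seeded at 2,000 per well, rested 5 hr at 37C, then exposed to DMSO-dissolved compounds for 24 hr. Activation was read as luciferase luminescence.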
# Chain of Thyrotropin-releasing hormone receptor (Homo sapiens) (P34981 whole entry, looked up): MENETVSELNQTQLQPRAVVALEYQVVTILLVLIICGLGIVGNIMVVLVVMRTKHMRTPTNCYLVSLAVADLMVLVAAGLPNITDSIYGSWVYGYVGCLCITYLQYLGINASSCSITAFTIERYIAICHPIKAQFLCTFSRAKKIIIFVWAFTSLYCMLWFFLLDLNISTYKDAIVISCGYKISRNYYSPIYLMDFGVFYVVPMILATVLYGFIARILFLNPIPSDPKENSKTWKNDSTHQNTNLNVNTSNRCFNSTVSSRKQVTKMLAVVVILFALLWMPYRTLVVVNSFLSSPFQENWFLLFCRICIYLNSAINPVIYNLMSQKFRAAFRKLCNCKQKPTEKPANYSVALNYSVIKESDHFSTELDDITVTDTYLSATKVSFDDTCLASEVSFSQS
# Chain of Nuclear receptor subfamily 1 group I member 2 (Homo sapiens) (O75469 whole entry, looked up): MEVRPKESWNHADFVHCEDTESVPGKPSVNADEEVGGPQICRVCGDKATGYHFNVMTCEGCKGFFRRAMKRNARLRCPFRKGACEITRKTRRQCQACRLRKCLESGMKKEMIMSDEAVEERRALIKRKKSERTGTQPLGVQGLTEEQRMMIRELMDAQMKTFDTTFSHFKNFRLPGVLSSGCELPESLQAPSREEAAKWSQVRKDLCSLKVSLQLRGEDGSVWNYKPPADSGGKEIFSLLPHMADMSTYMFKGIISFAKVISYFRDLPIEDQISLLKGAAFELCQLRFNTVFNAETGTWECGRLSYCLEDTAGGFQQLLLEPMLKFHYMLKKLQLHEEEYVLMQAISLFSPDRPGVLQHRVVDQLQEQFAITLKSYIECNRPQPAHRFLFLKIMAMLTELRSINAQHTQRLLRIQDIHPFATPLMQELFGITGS
# Chain of Nuclear receptor subfamily 1 group I member 2 (Rattus norvegicus) (Q9R1A7 whole entry, looked up): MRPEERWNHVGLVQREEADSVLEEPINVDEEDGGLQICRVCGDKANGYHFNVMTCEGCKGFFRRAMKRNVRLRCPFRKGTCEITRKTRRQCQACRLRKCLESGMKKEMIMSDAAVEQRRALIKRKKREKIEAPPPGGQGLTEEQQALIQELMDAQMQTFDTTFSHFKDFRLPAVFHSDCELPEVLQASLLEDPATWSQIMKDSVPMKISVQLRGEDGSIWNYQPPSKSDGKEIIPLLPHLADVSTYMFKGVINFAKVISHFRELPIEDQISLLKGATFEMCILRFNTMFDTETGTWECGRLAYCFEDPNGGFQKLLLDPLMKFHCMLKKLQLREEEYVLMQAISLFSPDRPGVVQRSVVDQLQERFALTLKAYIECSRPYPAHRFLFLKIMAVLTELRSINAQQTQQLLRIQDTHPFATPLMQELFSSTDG
Compound,Potency [1],Potency [2],Potency [3],Potency [4],Potency [5],Potency [6],Potency [7],max activation [8],Potency [9],outcome [10],caspase activation [3],caspase-3/7 activation [5]
O=C1NC(=O)C(c2ccccc2)(c2ccccc2)N1,inactive,inactive,inactive,inactive,inactive,inactive,,,,,,
CCCCOC(=O)c1ccc(O)cc1,inactive,inactive,inactive,31 µM (active) and inactive,inactive,inactive,69.4 µM (active) and inactive,,,,,
Nc1c2c(nc3ccccc13)CCCC2,inactive,54.5 µM (active),inactive,inactive,inactive,inactive,48.6 µM (active) and 38.6 µM (active) and inactive,,,,,
CCOC(N)=O,inactive,inactive,inactive,inactive,inactive,inactive,inactive,-2.09% (inactive),inactive,inactive,,
CCCc1cc(=O)[nH]c(=S)[nH]1,inactive,inactive,inactive,inactive,inactive,inactive,inactive,-3.01% (inactive),inactive,inactive,,
Cc1cc(C)nc(NS(=O)(=O)c2ccc(N)cc2)n1,inactive,inactive,inactive,inactive,inactive,inactive,inactive,,,,,
CCOc1ccc(NC(C)=O)cc1,inactive,inactive,inactive,inactive,inactive,inactive,inactive,,,,,
CCN(Cc1c(F)cccc1Cl)c1c([N+](=O)[O-])cc(C(F)(F)F)cc1[N+](=O)[O-],inactive,inactive,inactive,54.5 µM (active),inactive,inactive,8630 nM (active),,,,,
CCCCCCCCCCCC[N+](C)(C)Cc1ccccc1,inactive,52.8 µM (active),67.3 µM (active) and 66.4 µM (active),42.4 µM (active) and 33.3 µM (active) and 26.6 µM (active),inactive,67.3 µM (active) and 74.5 µM (active) and inactive,inactive,,,,,
CCCCC1(COC(=O)CCC(=O)O)C(=O)N(c2ccccc2)N(c2ccccc2)C1=O,inactive,inactive,inactive,inactive,inactive,inactive,,,,,,
CC(C)NCC(O)c1ccc(O)c(O)c1 (centres undefined),inactive,inactive,inactive,inactive,inactive,inactive,,,,,,
COc1ccc(C(Cl)=C(c2ccc(OC)cc2)c2ccc(OC)cc2)cc1,inactive,inactive,inactive,inactive,inactive,inactive,,,,,,
NS(=O)(=O)c1cc2c(cc1Cl)NCNS2(=O)=O,inactive,inactive,inactive,inactive,inactive,inactive,inactive,,,,,
COc1ccc(CN(CCN(C)C)c2ccccn2)cc1,inactive,inactive,inactive,inactive,inactive,inactive,inactive,,,,,
CCCCCCCC(=O)OCC(COC(=O)CCCCCCC)OC(=O)CCCCCCC,inactive,inactive,inactive,inactive,inactive,inactive,inactive,-1.45% (inactive),inactive,inactive,,
F[B-](F)(F)F,inactive,inactive,inactive,inactive,inactive,inactive,inactive,,,,,
CN(C)CCOC(c1ccccc1)c1ccccc1,inactive,inactive,inactive,inactive,inactive,inactive,54.8 µM (active) and inactive,,,,,
Cc1ncc([N+](=O)[O-])n1CCO,inactive,inactive,inactive,inactive,inactive,inactive,inactive,,,,,
Cc1ncc([N+](=O)[O-])n1C,inactive,inactive,inactive,inactive,inactive,inactive,inactive,,,,,
CCCCNC(=O)NS(=O)(=O)c1ccc(C)cc1,inactive,inactive,inactive,inactive,inactive,inactive,,,,,,
C1=CC2C3C=CC(C3)C2C1 (centres undefined),34.1 µM (active),inactive,inactive,inactive,inactive,inactive,,,,,,
CC(C)C(=O)Nc1ccc([N+](=O)[O-])c(C(F)(F)F)c1,inactive,50.1 µM (active) and inactive,inactive,44.5 µM (active) and 54.5 µM (active) and 26.6 µM (active),inactive,inactive,35.4 µM (active) and 34.4 µM (active) and 29.8 µM (active),,,,,

Compound,Potency [1],Potency [2],Potency [3],Potency [4],Potency [5],Potency [6],Potency [7],max activation [8],Potency [9],outcome [10],caspase activation [3],caspase-3/7 activation [5]
OC[C@H]1O[C@H](O[C@]2(CCl)O[C@H](CCl)[C@@H](O)[C@@H]2O)[C@H](O)[C@@H](O)[C@H]1Cl,inactive,inactive,inactive,inactive,inactive,inactive,inactive,,,,,
CN1CCC[C@H]1c1cccnc1,inactive,inactive,inactive,inactive,inactive,inactive,inactive,,,,,
NC1CCCCC1,inactive,inactive,inactive,inactive,inactive,inactive,inactive,,,,,
Cc1cccc(C)c1,inactive,inactive,inactive,inactive,inactive,inactive,inactive,,,,,
CS(=O)(=O)OCCCCOS(C)(=O)=O,inactive,inactive,inactive,inactive,inactive,inactive,inactive,-4.1% (inactive),inactive,inactive,,
Nc1ccc(S(N)(=O)=O)cc1,inactive,inactive,inactive,48.8 µM (active) and inactive,inactive,inactive,,,,,,
CCCCCCc1ccc(O)cc1O,inactive,inactive,inactive,61.3 µM (active) and 61.1 µM (active) and 1.19 µM (active),inactive,inactive,68.8 µM (active) and inactive,-2.3% (inactive),inactive,inactive,,
C/C=C/C=C/C(=O)O,inactive,inactive,inactive,inactive,inactive,inactive,,0.352% (inactive),,,,
O=C(Nc1ncc([N+](=O)[O-])s1)c1cccs1,inactive,23.7 µM (active),inactive,26.6 µM (active),inactive,29.8 µM (active),531 nM (active),,inactive,,,
O=C1NS(=O)(=O)c2ccccc21,inactive,inactive,inactive,inactive,inactive,inactive,,-1.81% (inactive),,,,
CNNCc1ccc(C(=O)NC(C)C)cc1,inactive,inactive,inactive,inactive,inactive,inactive,,-1.77% (inactive),,,,
CC(C)c1c(C(=O)Nc2ccccc2)c(-c2ccccc2)c(-c2ccc(F)cc2)n1CC[C@@H](O)C[C@@H](O)CC(=O)O,inactive,inactive,26.3 µM (active),,inactive,inactive,,,,,,
CN1CCc2cccc3c2[C@H]1Cc1ccc(O)c(O)c1-3,inactive,43.7 µM (active) and 18.1 µM (active) and 29.8 µM (active),inactive,55 µM (active) and 22.8 µM (active) and 23.7 µM (active),inactive,61.8 µM (active) and 25.6 µM (active),inactive,9.82% (inactive),6.31 µM (active),inactive,,
Oc1ccccc1,,inactive,inactive,inactive,inactive,inactive,,,,,,
O=C(O)CC(O)C(=O)O (centres undefined),inactive,inactive,inactive,inactive,inactive,inactive,inactive,-2.6% (inactive),,inactive,,
Nc1ccc2c(c1)CN1C(=O)c3ccccc3C1=N2,8.27 µM (active),,,,,,73 nM (active),,,,-14.3% [at 19 µM] (inactive),-7.02% [at 19 µM] (inactive)
C=CCc1ccc(O)c(OC)c1,inactive,inactive,inactive,inactive,inactive,inactive,inactive,-1.79% (inactive),inactive,inactive,,
O=CC(=O)c1ccccc1,inactive,inactive,inactive,,inactive,inactive,inactive,,,,,
CN(C)C(=O)Nc1ccc(Cl)c(Cl)c1,inactive,inactive,inactive,inactive,inactive,inactive,60.9 µM (active) and 48.6 µM (active) and inactive,-0.866% (inactive),inactive,inactive,,
Cc1c(C(=O)O)c(O)cc2c1C(=O)c1c(O)c([C@@H]3O[C@H](CO)[C@@H](O)[C@H](O)[C@H]3O)c(O)c(O)c1C2=O,inactive,11.2 µM (active) and 13.7 µM (active) and 23.7 µM (active),inactive,33.5 µM (active) and 27.3 µM (active) and 23.7 µM (active),inactive,18.9 µM (active) and 15.4 µM (active) and 26.6 µM (active),inactive,-3.66% (inactive),inactive,inactive,,
C[C@](N)(Cc1ccc(O)c(O)c1)C(=O)O,inactive,inactive,inactive,inactive,inactive,inactive,inactive,-6.56% (inactive),inactive,inactive,,
